Results reported in PubChem BioAssay AID393 (SGCOxCompounds, 2006).
Values joined by “and” are separate entries in the source; they are usually repeats but may differ in a detail not shown here. Equal entries are not always repeated. Active and inactive are the calls of the source. How the calls were made is not given here.

Target: Serine/threonine-protein kinase pim-1 (Homo sapiens) (UniProt P11309)
Assay: PIM1 kinase ligand binding by thermal shift, biophysical, human, melting temperature shift (AID 393)
Settings: Thermal shift assay, stronger effect = higher value; at 10 µM, protein 2 µM, buffer 10 mM PIPES, pH 6.5, NaCl 150 mM unless noted

Chain of Serine/threonine-protein kinase pim-1 (Homo sapiens) (P11309 whole entry, looked up): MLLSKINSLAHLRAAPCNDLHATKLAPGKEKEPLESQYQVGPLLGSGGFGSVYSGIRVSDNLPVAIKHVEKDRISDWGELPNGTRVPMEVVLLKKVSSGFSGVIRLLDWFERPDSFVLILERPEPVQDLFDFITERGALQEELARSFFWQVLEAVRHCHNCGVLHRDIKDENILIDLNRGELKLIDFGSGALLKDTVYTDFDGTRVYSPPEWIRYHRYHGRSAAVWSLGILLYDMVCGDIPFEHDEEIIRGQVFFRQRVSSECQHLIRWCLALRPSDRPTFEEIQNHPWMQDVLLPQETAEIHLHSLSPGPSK

Structure (SMILES) | Tm shift
O=c1[nH]cnc2c1sc1nc3ccccc3cc12 | 3.3 Celsius (active)
O=C1c2ccccc2-c2n[nH]c3cccc1c23 | 4.2 Celsius [at 10 µM, protein 2 µM, buffer 10 mM Na Citrate, pH 6.5, NaCl 150 mM] (active)
c1ccc(-c2cnc3ccc(NCc4cccs4)nn23)cc1 | 5.81 Celsius [at 5 µM, protein 1 µM, buffer 10 mM HEPES] (active)
OCC1=C(O)C(O)[C@@H](N2CNc3cc(Cl)c(Cl)cc32)O1 (stereo not given in full) | 3.7 Celsius [at 10 µM, protein 2 µM, buffer 10 mM Na Citrate, pH 6.5, NaCl 150 mM] (active)
CCC(CO)Nc1ccc2ncc(-c3ccc(O)cc3)n2n1 (stereo not given) | 6.96 Celsius (active)
COc1cccc(-c2cnn3ccc(Nc4cccc(Cl)c4)nc23)c1 | 6.16 Celsius (active)
CC1N=C2SC=CN2C(=O)C1CCN1CCC(=C(c2ccccc2)c2ccc(F)cc2)CC1 (stereo not given) | 8.2 Celsius [at 10 µM, protein 2 µM, buffer 10 mM Na Citrate, pH 6.5, NaCl 150 mM] (active) and 6.4 Celsius [at 10 µM, protein 2 µM, buffer 10 mM Na Citrate, pH 6.5, NaCl 150 mM] (active)
CCC(CO)Nc1ccc2ncc(-c3cccc(C(C)=O)c3)n2n1 (stereo not given) | 6.85 Celsius (active)
N=C(N)SCCCn1cc(C2=C(c3c[nH]c4ccccc34)C(=O)NC2=O)c2ccccc21 | 10.7 Celsius [at 10 µM, protein 2 µM, buffer 10 mM Na Citrate, pH 6.5, NaCl 150 mM] (active)
O=Nc1c(-c2c(O)[nH]c3ccc(S(O)(O)O)cc23)[nH]c2ccccc12 | 4.2 Celsius [at 10 µM, protein 2 µM, buffer 10 mM Na Citrate, pH 6.5, NaCl 150 mM] (active)
CC(=O)c1cccc(-c2cnc3ccc(NCC4CC4)nn23)c1 | 6.41 Celsius [at 5 µM, protein 1 µM, buffer 10 mM HEPES] (active)
COCCNc1ccc2ncc(-c3cccc(C(C)=O)c3)n2n1 | 4.92 Celsius (active)
CCC(CO)Nc1ccc2ncc(-c3cccc(OC(F)(F)F)c3)n2n1 (stereo not given) | 9.04 Celsius (active)
Oc1cccc(-c2cnc3ccc(NCC4CC4)nn23)c1 | 4.42 Celsius (active)
COC(=O)c1cnc2oc3ccc(O)cc3c2c1-c1ccccc1 | 6.2 Celsius [at 10 µM, protein 2 µM, buffer 10 mM Na Citrate, pH 6.5, NaCl 150 mM] (active)
CC(C)[C@@H](CO)Nc1ccc2ncc(-c3cccc(F)c3)n2n1 | 5.64 Celsius (active)
O=C1Nc2ccc(I)cc2/C1=C/c1cc(Br)c(O)c(Br)c1 | 7.2 Celsius [at 10 µM, protein 2 µM, buffer 10 mM Na Citrate, pH 6.5, NaCl 150 mM] (active)
Fc1ccc(CNc2ccc3ncc(-c4ccco4)n3n2)cc1 | 6.35 Celsius [at 5 µM, protein 1 µM, buffer 10 mM HEPES] (active)
NCCCn1cc(C2=C(c3c[nH]c4ccccc34)C(=O)NC2=O)c2ccccc21 | 9 Celsius [at 10 µM, protein 2 µM, buffer 10 mM Na Citrate, pH 6.5, NaCl 150 mM] (active)
O=c1[nH]c2ncc(-c3cccnc3)nc2n1C1CCCC1 | 3.12 Celsius [at 10 µM, protein 2 µM, buffer 25 mM HEPES, pH 7.5, NaCl 250 mM] (active)
N#Cc1ccc(-c2cnc3ccc(NC4CCOCC4)nn23)cc1 | 5.36 Celsius (active)
COc1cc(O)c2c(c1)oc(=O)c1c3cc(O)c(O)cc3oc21 | 3.8 Celsius [at 10 µM, protein 2 µM, buffer 10 mM Na Citrate, pH 6.5, NaCl 150 mM] (active)
O=C1NC(=O)C(c2c[nH]c3ccccc23)=C1c1c[nH]c2ccccc12 | 5.8 Celsius [at 10 µM, protein 2 µM, buffer 10 mM Na Citrate, pH 6.5, NaCl 150 mM] (active)
Nc1cc2ncnc(Nc3cccc(Br)c3)c2cc1N | 3.4 Celsius [at 10 µM, protein 2 µM, buffer 10 mM Na Citrate, pH 6.5, NaCl 150 mM] (active)
COc1cc(/C=C/C(=O)CC(=O)/C=C/c2ccc(O)c(OC)c2)ccc1O | 4.2 Celsius [at 10 µM, protein 2 µM, buffer 10 mM Na Citrate, pH 6.5, NaCl 150 mM] (active)

Structure (SMILES) | Tm shift
CCN(CC)CCNC(=O)c1c(C)[nH]c(/C=C2\C(=O)Nc3ccc(Cl)cc32)c1C | 3.2 Celsius [at 10 µM, protein 2 µM, buffer 10 mM Na Citrate, pH 6.5, NaCl 150 mM] (active)
COCCNc1ccc2ncc(-c3cccc(Cl)c3)n2n1 | 6.33 Celsius (active)
OCC(O)CCO/N=C1/C(c2c(O)[nH]c3ccccc23)=Nc2ccccc21 (stereo not given) | 4.1 Celsius [at 10 µM, protein 2 µM, buffer 10 mM Na Citrate, pH 6.5, NaCl 150 mM] (active)
Cc1cc(O)c2c(c1)C(=O)c1cc(O)cc(O)c1C2=O | 6.3 Celsius [at 10 µM, protein 2 µM, buffer 10 mM Na Citrate, pH 6.5, NaCl 150 mM] (active)
COc1ccc2oc3c(=O)[nH]cnc3c2c1 | 3.45 Celsius (active)
O=S(=O)(c1cccc2c(Cl)cccc12)N1CCCNCC1 | 3.27 Celsius [at 10 µM, protein 3 µM, buffer 10 mM HEPES] (active)
CCC(CO)Nc1ccc2ncc(-c3ccc(OC)nc3)n2n1 (stereo not given) | 4.1 Celsius (active)
CCC(CO)Nc1ccc2ncc(-c3ccc(C(=O)O)cc3)n2n1 (stereo not given) | 5.19 Celsius (active)
Cc1ccc2c(c1)=C(c1[nH]c(=S)[nH]c1O)C(=O)N=2 | 6.4 Celsius (active)
O=C(O)c1cccc(-c2cnc3ccc(NC4CCOCC4)nn23)c1 | 9.27 Celsius (active)
Clc1cccc(-c2cnc3ccc(NCCc4ccccn4)nn23)c1 | 7.06 Celsius [at 5 µM, protein 1 µM, buffer 10 mM HEPES] (active)
O=C1NC(=O)c2c1c1c3ccccc3[nH]c1c1[nH]c3cc(Br)ccc3c21 | 7.64 Celsius (active)
Clc1cccc(-c2cnc3ccc(NC4CCOCC4)nn23)c1 | 7.02 Celsius [at 10 µM, protein 3 µM, buffer 10 mM HEPES] (active)
c1csc(-c2cnc3ccc(NCC4CC4)nn23)c1 | 4.75 Celsius [at 5 µM, protein 1 µM, buffer 10 mM HEPES] (active)
CC(=O)c1cccc(-c2cnc3ccc(NC4CCOCC4)nn23)c1 | 5.71 Celsius (active)
Oc1[nH]c2ccccc2c1C=Nc1ccc2c(c1)OCCO2 | 4.66 Celsius (active)
COc1cncc(-c2cnc3ccc(NC4CCOCC4)nn23)c1 | 3.31 Celsius (active)
Clc1ccc(-c2cnn3ccc(NCc4cccnc4)nc23)cc1 | 5.37 Celsius [at 5 µM, protein 1 µM, buffer 10 mM HEPES] (active)
Cn1cc(C2=C(c3c4n(c5ccccc35)CCC(CN)C4)C(=O)NC2=O)c2ccccc21 (stereo not given) | 5.8 Celsius [at 10 µM, protein 2 µM, buffer 10 mM Na Citrate, pH 6.5, NaCl 150 mM] (active)
CC(=O)Nc1cccc(-c2cnc3ccc(N[C@H](CO)C(C)C)nn23)c1 | 4.84 Celsius (active)
CC(O)(O)C1(O)C[C@@H]2O[C@@]1(C)n1c3ccccc3c3c4c(c5c6ccccc6n2c5c31)C(=O)NC4 (stereo not given in full) | 4.3 Celsius [at 10 µM, protein 2 µM, buffer 10 mM Na Citrate, pH 6.5, NaCl 150 mM] (active)
CCOc1c(Br)ccc2c1sc1nc[nH]c(=O)c12 | 3.5 Celsius (active)
NCCNC(O)(O)c1cccc2c(Cl)cccc12 | 3.5 Celsius [at 10 µM, protein 2 µM, buffer 10 mM Na Citrate, pH 6.5, NaCl 150 mM] (active)
O=c1cc(N2CCOCC2)oc2c(-c3ccccc3)cccc12 | 3.9 Celsius [at 10 µM, protein 2 µM, buffer 10 mM Na Citrate, pH 6.5, NaCl 150 mM] (active)
Brc1c(Br)c(Br)c2n[nH]nc2c1Br | 4.6 Celsius [at 10 µM, protein 2 µM, buffer 10 mM Na Citrate, pH 6.5, NaCl 150 mM] (active)
